# Records with an inconclusive call do not appear. Activity calls are given as the source filed them.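 How the source made its calls, unless noted: active means viability increase at or above a cutoff of the median across tested compounds plus 3 SD (cut at about 8.5% in these data, passing the limit was not always enough); inconclusive means some gains above the cutoff, reason not given; inactive means the rest.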
# What was measured:
# [1] = HUVEC growth inhibition – cell-based, human, primary screen (AID 575;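 active means viability at or below 30% in both replicate assays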;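 further: 100% = median of untreated cell wells with 0.1% DMSO on each plate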); conditions: HUVEC proliferation, CellTiter-Glo luminescence, 72 h; at 10 µM; stronger effect = lower value
# [2] = H69AR cell proliferation blockers – human, duplicate replicates, primary screen (AID 580;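 active means viability at or under a set limit in both replicates, limit being median viability minus 3 SD, cut at about 48% in these data, passing the limit was not always enough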;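 further: 100% = mean luminescence of untreated wells and 0% = no signal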); conditions: H69AR lung tumor cells viability, ATP luminescence, 72 h; at 10 µM; stronger effect = lower value
# [3] = MRP1 drug-resistance reversers in H69AR cells – cell-based, doxorubicin co-treatment, pilot screen (AID 601;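 active means viability loss from added drug above about 55%, and viability with drug at most 40%, in both replicates, limit read from the data, passing the limit was not always enough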); conditions: CellTiter-Glo, 72 h, at 10 µM; for differential viability (reversal): stronger effect = higher value
# [4] = yeast transport mutant growth inhibition pilot in 384-well plates, post-Golgi transport modulator project (AID 636; in the data active means inhibition above about 31%); conditions: absorbance 615 nm, about 18 h, stronger effect = higher value
# [5] = growth suppression of yeast trafficking mutant, preliminary HTS, modulators of trafficking downstream of Golgi apparatus project, 1536-format plate, OD 615 nm (AID 637; in the data active means inhibition above about 30%); conditions: yeast transport mutant growth, absorbance 615 nm, 18 h; stronger effect = higher value
# [6] = S. cerevisiae growth inhibition in permissive medium (OD615), pilot counter-assay for S. cerevisiae lifespan shortening project, permissive growth control (AID 705;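 active means growth inhibition above 25% in both replicates, a cutoff set 3 SD above the mean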); conditions: OD615, 24 h, at 10 µM, stronger effect = higher value
# [7] = S. cerevisiae growth inhibition in restrictive medium, OD615, pilot screen, restrictive growth control, yeast lifespan reduction project (AID 706;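 active means growth inhibition above a set limit, 3 SD over mean compound inhibition, in both replicates, cut at about 43% in these data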;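 further: modified DeaD lifespan yeast strain shifted to restrictive glucose medium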); conditions: OD615, 48 h, at 10 µM, stronger effect = higher value
# [8] = doxorubicin toxicity protection in MRP-1 cells – H69AR cells, CellTiter-Glo, duplicate, MRP-1 activator project, pilot screen (AID 807); conditions: H69AR viability with doxorubicin, CellTiter-Glo luminescence; at 10 µM; stronger effect = higher value;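 further: compound pretreatment 18-22 h then 72 h combined with doxorubicin; 0% = doxorubicin alone and 100% = vehicle without doxorubicin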
# [9] = viability of HCT116 without oncogenic beta-catenin – human colon tumor cells, pilot screen (AID 823;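 active means cell viability at or below a set limit in both duplicate runs, the limit being the all-compound median minus 4 SD, cut at about 23% in these data, passing the limit was not always enough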;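 further: 0% = wells killed by 20 µM Hyamine and 100% = untreated DMSO cell wells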); conditions: HCT116 beta-catenin knockout viability, CellTiter-Glo, 60 h; at 10 µM; stronger effect = lower value
# [10] = viability of PTEN-null HCT116 cells – cell-based, HCT116 clonal line, CellTiter-Glo, pilot screen (AID 824;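 active means viability at or below 27.92% in each of two runs, the all-compound median minus 4 SD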;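 further: 0% = 20 µM Hyamine control and 100% = vehicle cell control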); conditions: HCT116 PTEN-deleted viability, 60 h, at 10 µM, stronger effect = lower value
# [11] = RAM pathway blockade in budding yeast – dse1pr::URA3 reporter, 5-FOA selection, pilot screen (AID 869;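 active means inhibition over a set limit, the all-compound mean plus 3 SD, in both replicate runs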;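 further: 0% = DMSO wells with no growth and 100% = 10 µM 1-NA-PP1 with full growth; RAM network block rescues cells from 5-FOA so hits raise OD615 growth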); conditions: S. cerevisiae dse1pr::URA3 5-FOA growth, OD615, 2 d; at 10 µM; stronger effect = higher value; strain carries analog-sensitive mutant Cbk1 kinase
# [12] = RAM signaling pathway blockade in yeast – S. cerevisiae, Pdr1DBD-CYC8 efflux-inhibited sensitized strain, primary screen (AID 1298;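 active means RAM network inhibition above 8.4% in each of two replicates, 3 SD over the compound average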;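 further: 0% = DMSO untreated cells without growth and 100% = 10 µM 1-NA-PP1 full growth; higher means more yeast growth rescued from 5-FOA killing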); conditions: S. cerevisiae cbk1-as DSE1-URA3 strain, 5-FOA growth OD615, 2 d; at 50 µM; stronger effect = higher value
# [13] = H69AR cells + 2 uM doxorubicin, measured here: viability with 2 uM doxorubicin, stronger effect = lower value
# [14] = H69AR cells, compound alone cytotoxicity
SMILES,viability [1],viability [2],differential viability (reversal) ([3]; H69AR cells + 2 uM doxorubicin),"viability [3, 13] [%]","viability [3, 14] [%]",inhibition [4],inhibition [5],growth inhibition [6],growth inhibition [7],viability increase [8],viability [9],viability [10],inhibition [11],RAM network inhibition [12]
COc1cc2[nH]c(=O)n(CCCCCC(=O)NCCCN3CCCC3=O)c(=O)c2cc1OC,103% (inactive),104% (inactive),11.6% (inactive),92.9,104,-5.39% (inactive),-0.32% (inactive),-1.87% (inactive),-4% (inactive),1.13% (inactive),103% (inactive),104% (inactive),1.91% (inactive),6.37% (inactive)
CCc1cc2c(NCCC(=O)O)ncnc2s1,83.3% (inactive),97.6% (inactive),5.87% (inactive),91.7,97.6,-3.51% (inactive),-0.48% (inactive),-7.78% (inactive),-13.1% (inactive),-1.99% (inactive),101% (inactive),99.6% (inactive),3.42% (inactive),2.49% (inactive)
O=C(NCCN1CCN(c2ccccc2)CC1)c1ccc(NC(=O)C2CCCO2)cc1 (centres undefined),96.9% (inactive),108% (inactive),8.13% (inactive),100,108,-3.82% (inactive),-0.48% (inactive),-5.63% (inactive),-8.76% (inactive),-1.13% (inactive),95.6% (inactive),101% (inactive),1.66% (inactive),2.86% (inactive)
O=C(CN1C(=O)NC(Cc2ccccc2)C1=O)Nc1ccccc1 (centres undefined),101% (inactive),96.7% (inactive),-0.17% (inactive),96.9,96.7,-1.17% (inactive),-0.63% (inactive),-11.6% (inactive),-16.5% (inactive),1.83% (inactive),97.8% (inactive),94.6% (inactive),1.85% (inactive),0.35% (inactive)
CCCN1CCN(C(=O)c2cn(CC(C)C)c(=O)c3cc(OC)c(OC)cc23)CC1,93.1% (inactive),78% (inactive),-0.945% (inactive),78.9,78,-4.74% (inactive),4.92% (inactive),-19.2% (inactive),-0.27% (inactive),-2.46% (inactive),100% (inactive),88.4% (inactive),2.42% (inactive),2.08% (inactive)
Cc1ccc(-c2cc(C(F)F)nc(N3CCC(C)CC3)n2)cc1,85.7% (inactive),91.1% (inactive),1.39% (inactive),89.7,91.1,-4.47% (inactive),1.75% (inactive),3.35% (inactive),6.11% (inactive),1.95% (inactive),100% (inactive),101% (inactive),2.67% (inactive),6.64% (inactive)
O=C1CC(c2ccco2)CC(O)=C1C=NCCN1CCNCC1 (centres undefined),103% (inactive),95.6% (inactive),3.35% (inactive),92.3,95.6,0.13% (inactive),5.56% (inactive),-10.2% (inactive),3.51% (inactive),0.26% (inactive),91% (inactive),101% (inactive),0.405% (inactive),1.52% (inactive)
CCCCNC(=O)Nc1ccnn1C1CCCCC1,96.5% (inactive),100% (inactive),13% (inactive),87.2,100,-3.64% (inactive),7.14% (inactive),-5.58% (inactive),-15% (inactive),-1.77% (inactive),97.9% (inactive),90.7% (inactive),-0.255% (inactive),-2.79% (inactive)
CCCCC(NC(C)=O)c1nc2ccccc2n1CCC (centres undefined),93.9% (inactive),100% (inactive),10.6% (inactive),89.7,100,1.32% (inactive),7.62% (inactive),-5.8% (inactive),-2.95% (inactive),-0.99% (inactive),93.6% (inactive),93.3% (inactive),1.44% (inactive),-0.69% (inactive)
O=C(c1ccc(NS(=O)(=O)c2cccs2)cc1)N1CCCCC1,72.9% (inactive),89.9% (inactive),-7.68% (inactive),97.5,89.9,-2.63% (inactive),-9.05% (inactive),1.61% (inactive),-2.64% (inactive),-1.41% (inactive),93.8% (inactive),96.8% (inactive),0.805% (inactive),1.56% (inactive)
Cc1ccc(S(=O)(=O)c2nc(-c3ccco3)oc2SCC(=O)NCC2CCCO2)cc1 (centres undefined),101% (inactive),92.8% (inactive),6.32% (inactive),86.4,92.8,-0.13% (inactive),-3.02% (inactive),0.025% (inactive),0.35% (inactive),-2.88% (inactive),101% (inactive),104% (inactive),1.47% (inactive),2.72% (inactive)
COc1ccccc1NC(=O)N(Cc1ccccc1)c1ccccn1,83.4% (inactive),85.3% (inactive),-5.91% (inactive),91.2,85.3,-5.58% (inactive),-4.92% (inactive),-9.36% (inactive),-2.62% (inactive),0.35% (inactive),87% (inactive),88.6% (inactive),2.24% (inactive),6.47% (inactive)
COc1cccc(N2CCN(c3c4c(nc5ncnn35)CCC4)CC2)c1,68.7% (inactive),86.9% (inactive),10.4% (inactive),76.5,86.9,-4.55% (inactive),8.73% (inactive),-0.38% (inactive),16.8% (inactive),-1.17% (inactive),77.5% (inactive),92.9% (inactive),0.465% (inactive),4.78% (inactive)
COc1ccc(-c2nc(N3CCCC3)[nH]c(=O)c2C#N)cc1,97% (inactive),87.9% (inactive),2.17% (inactive),85.8,87.9,-1.45% (inactive),0.79% (inactive),0.51% (inactive),0.48% (inactive),-0.94% (inactive),104% (inactive),90.7% (inactive),1.63% (inactive),3.39% (inactive)
O=C(NCc1cccs1)C(Cc1ccccc1)NS(=O)(=O)c1cccs1 (centres undefined),95.7% (inactive),91.7% (inactive),4.5% (inactive),87.2,91.7,-3.16% (inactive),5.08% (inactive),-17.7% (inactive),-8.73% (inactive),-1.46% (inactive),94.3% (inactive),–,1.43% (inactive),4.56% (inactive)

# — PubChem BioAssay
